# Measured values taken from the supplement of paper PMC6609913.
# Counter-ions that a name gives are not always drawn. ± gives the standard deviation of the averaged measurements. In all, about 1,300 compounds were measured (“normalised cell viability”: median about 1, lowest 2% from about 0.14 on). What follows is part of a selection rich in the lowest values, with near analogues and random picks from the rest.
# System: V-C8 (BRCA2-deficient hamster cells)
# Test: normalised cell viability (fraction of plate median); higher = more viable cells (less toxic)
# Settings: 5 µM
# Procedure, shortened: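 BRCA2-deficient hamster V-C8 cells and BRCA2-restored V-C8 cells were plated in 96-well plates, and library drugs were added 24 h later at 5 μM in 100 μl medium. Exposure lasted 3 days in screen 1 and 6 days in screen 2, next to solvent-only wells. Viability was then read by resazurin assay, median-plate normalised and averaged across triplicate wells.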
SMILES,normalised cell viability (treatment time: 3 days),normalised cell viability (treatment time: 6 days)
CC(=O)O[C@H]1C[C@@H]2CC[C@@H]3[C@H](CC[C@@]4(C)[C@H]3C[C@H]([N+]3(C)CCCCC3)[C@@H]4OC(C)=O)[C@@]2(C)C[C@@H]1N1CCCCC1 [Vecuronium bromide],1.01 ± 0.047,1.04 ± 0.036
CCN(CC)CCCC(C)Nc1c2ccc(Cl)cc2nc2ccc(OC)cc12 (centres undefined) [Quinacrine dihydrochloride dihydrate],0.123 ± 0.011,0.108 ± 0.009
CN1C(C)(C)CCCC1(C)C [Pempidine tartrate],0.993 ± 0.026,1.048 ± 0.004
CN1CCCN=C1/C=C/c1cccs1 [Pyrantel tartrate],1.06 ± 0.019,1.02 ± 0.079
"CC(O)(P(=O)(O)O)P(=O)(O)O [Etidronic acid, disodium salt]",1.03 ± 0.024,1.05 ± 0.046
CO[C@H]1/C=C/O[C@@]2(C)Oc3c(C)c(O)c4c(O)c(c5c(nc6cc(C)ccn65)c4c3C2=O)NC(=O)/C(C)=C\C=C\[C@H](C)[C@H](O)[C@@H](C)[C@@H](O)[C@@H](C)[C@H](OC(C)=O)[C@@H]1C [Rifaximin],0.964 ± 0.023,0.928 ± 0.017
NCc1ccccc1CC(=O)N[C@@H]1C(=O)N2C(C(=O)O)=C(CSc3nnnn3CC(=O)O)CS[C@H]12 [Ceforanide],1.02 ± 0.073,1.21 ± 0.22
COC(=O)Nc1nc2cc(C(=O)c3ccccc3)ccc2[nH]1 [Mebendazole],0.164 ± 0.0056,0.13 ± 0.0086
CC[C@H](C)C(=O)O[C@H]1CCC=C2C=C[C@H](C)[C@H](CC[C@@H]3C[C@@H](O)CC(=O)O3)[C@H]21 [Mevastatin],0.23 ± 0.011,0.229 ± 0.0063
COc1cccc2c1C(=O)c1c(O)c3c(c(O)c1C2=O)C[C@@](O)(C(C)=O)C[C@@H]3O[C@H]1C[C@H](N)[C@H](O)[C@H](C)O1 [Daunorubicin hydrochloride],0.141 ± 0.011,0.124 ± 0.0055
C=CC(N)CCC(=O)O (centres undefined) [Vigabatrin],1.04 ± 0.061,1.03 ± 0.042
O=C(Nc1ccc([N+](=O)[O-])cc1Cl)c1cc(Cl)ccc1O [Niclosamide],0.124 ± 0.0032,0.0967 ± 0.0062
Cc1cc(-n2c(=O)[nH]c(=O)n(C)c2=O)ccc1Oc1ccc(SC(F)(F)F)cc1 [Toltrazuril],1.07 ± 0.044,1 ± 0.073
CN(C)CCOC(c1ccccc1)c1ccccc1.Cn1c(=O)c2[nH]c(Cl)nc2n(C)c1=O [Dimenhydrinate],1.08 ± 0.086,1.04 ± 0.024
CS(=O)(=O)c1ccc(C2=C(c3ccccc3)C(=O)OC2)cc1 [Rofecoxib],1.02 ± 0.065,1.02 ± 0.016
Clc1ccc(CSC(Cn2ccnc2)c2ccc(Cl)cc2Cl)cc1 (centres undefined) [Sulconazole nitrate],0.983 ± 0.067,0.829 ± 0.043
Cn1c(=O)c2c(ncn2CCO)n(C)c1=O [Etofylline],1.03 ± 0.052,0.996 ± 0.039
CCN(CC)C(=O)Nc1ccc(OCC(O)CNC(C)(C)C)c(C(C)=O)c1 (centres undefined) [Celiprolol HCl],1.13 ± 0.12,0.988 ± 0.031
COC(=O)Nc1nc2cc([S+]([O-])c3ccccc3)ccc2[nH]1 (centres undefined) [Oxfendazol],0.712 ± 0.076,0.775 ± 0.014

SMILES,normalised cell viability (treatment time: 3 days),normalised cell viability (treatment time: 6 days)
Cc1ccc2c(c1)c1c3n2CCNC3CCC1 (centres undefined) [Pirlindole mesylate],0.904 ± 0.084,0.9725 ± 0.0077
CCCOc1ccc2[nH]c(NC(=O)OC)nc2c1 [Oxibendazol],0.185 ± 0.0067,0.183 ± 0.0049
N[C@@H](C(=O)N[C@@H]1C(=O)N2C(C(=O)O)=C(Cl)CC[C@H]12)c1ccccc1 [Loracarbef],1.05 ± 0.1,1.06 ± 0.033
CC(C)c1c(C(=O)Nc2ccccc2)c(-c2ccccc2)c(-c2ccc(F)cc2)n1CC[C@@H](O)C[C@@H](O)CC(=O)O [Atorvastatin],0.633 ± 0.051,0.734 ± 0.032
CC(=O)OCC(=O)[C@@]1(OC(C)=O)[C@@H](C)C[C@H]2[C@@H]3C[C@H](F)C4=CC(=O)C=C[C@]4(C)[C@@]3(F)[C@@H](O)C[C@@]21C [Diflorasone Diacetate],1.18 ± 0.074,1.02 ± 0.051
COc1cc(NS(=O)(=O)c2ccc(N)cc2)ncn1 [Sulfamonomethoxine],1.02 ± 0.057,1.05 ± 0.031
CC(C)(C)c1ccc(C(O)CCCN2CCC(C(O)(c3ccccc3)c3ccccc3)CC2)cc1 (centres undefined) [Terfenadine],0.13 ± 0.0051,0.1 ± 0.0041
COc1cc2c(cc1OC)C(=O)C(CC1CCN(Cc3ccccc3)CC1)C2 (centres undefined) [Donepezil hydrochloride],0.957 ± 0.087,0.983 ± 0.011
CC(C)(C)NC[C@H](O)c1ccc(O)c(CO)c1 [Levalbuterol hydrochloride],1.03 ± 0.049,0.99 ± 0.13
COc1ccccc1OCC(O)CN1CCN(CC(=O)Nc2c(C)cccc2C)CC1 (centres undefined) [Ranolazine],1.04 ± 0.054,0.967 ± 0.086
CCOC(=O)Nc1ccc2c(c1)N(C(=O)CCN1CCOCC1)c1ccccc1S2 [Moricizine hydrochloride],1.1 ± 0.13,1.13 ± 0.083
Nc1cc(-c2ccncc2)c[nH]c1=O [Amrinone],0.938 ± 0.029,0.951 ± 0.018
CC(C(=O)O)c1ccc(N2Cc3ccccc3C2=O)cc1 (centres undefined) [Indoprofen],1.012 ± 0.0016,1.08 ± 0.013
CCCc1cc(=O)[nH]c(=S)[nH]1 [Propylthiouracil],1.02 ± 0.022,1.025 ± 0.009
OC(CCCN1CCCCC1)(c1ccccc1)c1ccccc1 [Diphenidol hydrochloride],1.06 ± 0.037,1.05 ± 0.031
Cc1nccn1CC1CCc2c(c3ccccc3n2C)C1=O (centres undefined) [Ondansetron Hydrochloride],1.07 ± 0.04,1.1 ± 0.082
Cc1ccc(S(=O)(=O)NC(=O)NN2CC3CCCC3C2)cc1 (centres undefined) [Gliclazide],1.04 ± 0.049,0.979 ± 0.091
COCCOC(=O)C1=C(C)NC(C)=C(C(=O)OC/C=C/c2ccccc2)C1c1cccc([N+](=O)[O-])c1 (centres undefined) [Cilnidipine],0.98 ± 0.03,1.01 ± 0.015
